Wnt act: Wnt/beta-catenin pathway activation; 1.2% of 300,000 active; AID 743398; activation, % at 9.35 µM; Wnt/beta-catenin reporter cell assay, activator, plate reader; in the data active = activation above about 30%, passing the limit was not always enough; inconclusive = no clear call, values can overlap the other calls
esBAF inh: inhibitors of esBAF chromatin remodeling in mouse ES cells; reporter increase, % at 12.5 µM; AID 602393; 2% of 350,000 active; Bmi1-luciferase knock-in reporter, 24 h; 100% = twice the neutral-well signal; in the data active = activation above about 40%; inconclusive = no clear call, values can overlap the other calls;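 also: a rise in the Bmi1 reporter signal indicates esBAF inhibition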
HSF1 activator: increases HSF-1 driven luciferase reporter signal; NIH3T3-HGL HSF-1 luciferase reporter, MG132, 8 h; 100% = twice DMSO control signal; activation, % at 9 µM; 1.7% of 300,000 active; AID 504408;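 active = mean replicate activation of at least 50% with a set share of replicates each reaching 50%; inconclusive = only one of those two conditions met; inactive = mean below 50% and too few replicates reaching it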
MITF TRPM1 HTS: increases MITF-driven TRPM1 promoter luciferase signal; SK-MEL-5 TRPM1-promoter luciferase, 24 h; % of positive control, neutral wells = 0; AID 588334; 0.75% of 300,000 active; activation, % at 12.5 µM;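 active = mean activation of at least 80% with every replicate also reaching 80%; inconclusive = mean reaches 80% but some replicate falls short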
SMARCA2 activ: SMARCA2 function activation, primary screen; AID 652017; activation, % at 9.1 µM; MG213 cells, MMTV-luciferase reporter, dexamethasone, overnight; 1% of 370,000 active; in the data active = activation above about 7.8%
HSF1 inh: HSF1 inhibition; AID 2098; activity change, negative = inhibition, % at 7.5 µM (by protocol); 0.77% of 300,000 active; NIH3T3-HGL HSE-luciferase, MG132-induced, luminescence 8 h; hits give low values;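 active = more than half of replicate wells show activity change below -50%, luminescence cut by over half; inconclusive = some wells, but at most half, below -50%; inactive = no replicate well below -50%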;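 also: luciferase reports HSF-1 transcriptional activity via heat shock element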
Of the large screens only hits and unclear results are named; the others gave an inactive call. Hits are enriched below; roughly 4.3% of the tested compounds scored in any of these assays.

COc1ccc(NC(=O)CSc2nccn2Cc2ccccc2)c(OC)c1	none
Cc1ccc(CONC(=O)c2ccc(Cl)cc2)cc1	Wnt act 34 (no result: HSF1 activator, HSF1 inh)
COc1cc(NC(=O)c2ccc([N+](=O)[O-])o2)ccc1NC(=O)c1ccco1	HSF1 activator 124.9
Oc1ccc(C2C[C@H]3CC[C@@H]2C3)cc1O (stereo not given in full)	HSF1 activator 90
Cc1ccc(OCCSc2ncccn2)c(C)c1	HSF1 activator 62, MITF TRPM1 HTS 153
COc1ccccc1NC(=O)N[C@H]1CC[C@@H](CCn2cc(-c3ccccc3OC)nn2)O[C@@H]1CO	none (no result: Wnt act, HSF1 activator, MITF TRPM1 HTS, SMARCA2 activ, HSF1 inh)
C[C@H]1CN([C@@H](C)CO)C(=O)c2cc(-c3ccccc3)cnc2O[C@@H]1CN(C)C(=O)c1cccc(F)c1	none (no result: Wnt act, HSF1 activator, MITF TRPM1 HTS, SMARCA2 activ, HSF1 inh)
O=C(CC(Nc1ccccc1)C(=O)O)c1ccccc1 (stereo not given)	MITF TRPM1 HTS 101 (no result: Wnt act, esBAF inh)
C[C@H](CO)N1C[C@H](C)[C@H](CN(C)C)Oc2ccc(NS(=O)(=O)c3ccc(Cl)cc3)cc2C1=O	none (no result: Wnt act, HSF1 activator, MITF TRPM1 HTS, SMARCA2 activ, HSF1 inh)
COCCN=C1Sc2nc3ccc(C)cc3cc2CN1Cc1ccco1	esBAF inh 53.7
COC(=O)CNc1c(-c2ccccn2)nc2ccc(Br)cn12	Wnt act 39.7, HSF1 activator 63.9 (no result: MITF TRPM1 HTS)
O=C(C[C@H]1CC[C@H]2[C@@H](COC[C@@H](O)CN2S(=O)(=O)c2ccccc2F)O1)NCc1ccccc1Cl	none (no result: Wnt act, HSF1 activator, MITF TRPM1 HTS, SMARCA2 activ, HSF1 inh)
CCOC(=O)C1=NN(c2ccccc2)C2=NC(C)=C(C(=O)OC)C(c3cccs3)N12 (stereo not given)	none (no result: Wnt act, MITF TRPM1 HTS)
COc1ccc(NC(=O)Nc2cccc3c2O[C@H](CN(C)S(=O)(=O)c2cn(C)cn2)[C@@H](C)CN([C@@H](C)CO)C3=O)cc1	none (no result: Wnt act, HSF1 activator, MITF TRPM1 HTS, SMARCA2 activ, HSF1 inh)
Clc1ccc(Nc2nc(-c3cccnc3)cs2)cc1	esBAF inh 54 (no result: Wnt act)
O=C(NC1=NCCS1)c1ccc(OCC2CCCO2)cc1 (stereo not given)	Wnt act 40
O=C(O)CCC(=O)NCc1cn(-c2ccccc2)nc1-c1cccc(Br)c1	none
COc1ccc2[nH]c(=O)c(CNc3ccccc3)cc2c1	esBAF inh 85.4
CC1(C)CCC(=O)N2CC[C@H]3C[C@H](OC(=O)Nc4ccc5c(c4)OCO5)C[C@@H]1[C@H]32	MITF TRPM1 HTS 104
Cc1ccc(-c2noc(-c3ccccc3C(=O)NCc3ccco3)n2)cc1	none (no result: esBAF inh, MITF TRPM1 HTS)
O=Cc1cccn1-c1cccnc1	SMARCA2 activ 7.9 (no result: esBAF inh)
CCOc1nc(SC(C(C)=O)C(=O)Nc2ccccc2)nc(N(C)C)n1 (stereo not given)	HSF1 activator 56.5
COc1ccc(NC(=O)C/C(C)=N/NC(=O)C(=O)NC(C)C)c(OC)c1	SMARCA2 activ 7.9 (no result: esBAF inh, HSF1 activator, HSF1 inh)
O=C(NCCc1ccc(F)cc1)NC12CC3CC(CC(C3)C1)C2	Wnt act 52.1, esBAF inh 71.5
COC(=O)c1ccc(N(CC(=O)NC2CCCCC2)C(=O)CNC(=O)c2ccco2)cc1	HSF1 activator 71
O=C(NC(=S)NCC1CCCO1)c1ccc(Cl)cc1 (stereo not given)	MITF TRPM1 HTS 88 (no result: esBAF inh)
Cc1nn(C(=O)c2cc3sccc3[nH]2)c(C)c1C	esBAF inh 84
Cc1ccc(Sc2c([N+](=O)[O-])c(=O)n(C)c3ccccc23)cc1	Wnt act 32 (no result: MITF TRPM1 HTS)
N#CCC(=O)N/N=C/c1ccc(OCc2ccccc2)cc1	none
CCCN1C[C@H](C)[C@@H](OC)CN(C)C(=O)c2cc(NC(=O)Nc3ccccc3F)ccc2OC[C@@H]1C	none (no result: Wnt act, HSF1 activator, MITF TRPM1 HTS, SMARCA2 activ, HSF1 inh)
C[C@H](CO)N1C[C@H](C)[C@@H](CN(C)S(C)(=O)=O)OCCCC[C@H](C)Oc2ccc(NS(C)(=O)=O)cc2C1=O	none (no result: Wnt act, HSF1 activator, MITF TRPM1 HTS, SMARCA2 activ, HSF1 inh)
COc1ccc2oc(C(=O)Nc3nccs3)c(C)c2c1	Wnt act 50
Cc1ccc(NC(=O)COC(=O)CCC(=O)c2cccs2)c(Br)c1	none (no result: HSF1 activator, HSF1 inh)
C/C(=N\NC(=O)c1cccc(N/N=C(\C)c2cc(O)ccc2O)c1)c1cc(O)ccc1O	HSF1 activator 64.3 (no result: esBAF inh)
CC(=O)c1ccc(OCc2cc(C(=O)N(C)Cc3ccccn3)no2)cc1	esBAF inh 103.8, MITF TRPM1 HTS 99.2
O=C(CC(c1ccco1)S(=O)(=O)c1ccccc1)c1ccccc1 (stereo not given)	HSF1 activator 84.9
CCCNC(=O)Nc1ccc2c(c1)C(=O)N(C)C[C@@H](OC)[C@@H](C)CN[C@@H](C)CO2	none (no result: Wnt act, HSF1 activator, MITF TRPM1 HTS, SMARCA2 activ, HSF1 inh)
O=C(NCC[C@H]1CC[C@@H](NC(=O)c2cnccn2)[C@@H](CO)O1)Nc1ccc(F)cc1	none (no result: Wnt act, HSF1 activator, MITF TRPM1 HTS, SMARCA2 activ, HSF1 inh)
C[C@@H]1CN([C@@H](C)CO)C(=O)Cc2cc(NC(=O)NC3CCCCC3)ccc2O[C@H]1CN(C)Cc1ccc(-c2ccccc2)cc1	none (no result: Wnt act, HSF1 activator, MITF TRPM1 HTS, SMARCA2 activ, HSF1 inh)
CN(C)C(=O)C[C@@H]1C[C@@H]2c3cc(NC(=O)Cc4ccncc4)ccc3O[C@@H]2[C@H](CO)O1	none (no result: Wnt act, HSF1 activator, MITF TRPM1 HTS, SMARCA2 activ, HSF1 inh)
O=c1cc(NCCc2ccccc2)c2ccccc2o1	HSF1 activator 57 (no result: esBAF inh)
COc1ccc(OCc2cc(C(=O)NCC(C)Oc3cccnc3)no2)c(Cl)c1 (stereo not given)	esBAF inh 70
O=C(C[C@H]1C=C[C@@H](NC(=O)Nc2ccc(C(F)(F)F)cc2)[C@H](CO)O1)NCc1ccccn1	none (no result: Wnt act, HSF1 activator, MITF TRPM1 HTS, SMARCA2 activ, HSF1 inh)
CCOc1ccc(OCc2ccc(C(=O)N(CC)CC)cc2)cc1	esBAF inh 78.5
Cc1ccccc1C1CCCN(C(=O)c2cc(COc3c(F)cccc3F)on2)C1 (stereo not given)	none
O=C(C[C@H]1CC[C@H]2[C@@H](COC[C@@H](O)CN2Cc2nccs2)O1)NCc1ccc(Cl)cc1	none (no result: Wnt act, HSF1 activator, MITF TRPM1 HTS, SMARCA2 activ, HSF1 inh)
COc1ccc(-c2[nH]ncc2CNC(C)c2ccccc2Cl)cc1F (stereo not given)	Wnt act 43 (no result: HSF1 activator, HSF1 inh)
COc1cc(/C=C2/CCC/C(=C\c3cc(O)c(OC)c(Cl)c3)C2=O)cc(Cl)c1O	Wnt act 41.4, HSF1 activator 204.1
COCC#Cc1cnc2c(c1)C(=O)N([C@@H](C)CO)C[C@H](C)[C@@H](CN(C)C(=O)c1ccc3c(c1)OCO3)O2	none (no result: Wnt act, HSF1 activator, MITF TRPM1 HTS, SMARCA2 activ, HSF1 inh)
C[C@H](CO)N1C[C@H](C)[C@H](CN(C)Cc2ccccn2)Oc2ncc(C#CC(C)(C)O)cc2C1=O	none (no result: Wnt act, HSF1 activator, MITF TRPM1 HTS, SMARCA2 activ, HSF1 inh)
CCOC(=O)CC(=O)c1[nH]c(C)c(C(=O)OCC)c1C	none (no result: esBAF inh)
Cc1cccc(N2CC(C(=O)NC3CCCCCC3)CC2=O)c1C (stereo not given)	Wnt act 368 (no result: HSF1 activator, HSF1 inh)
CN1CCN(C(=O)/C(=C/c2cccnc2)NC(=O)c2cccc(Br)c2)CC1	HSF1 activator 72.1 (no result: esBAF inh)
O=[N+]([O-])c1ccc(Sc2cccc3cccnc23)cc1	esBAF inh 46
Cc1ccc(Sc2c(O)c3ccccc3n(C)c2=O)cc1	none
Cc1ccc(NC(=O)CCC(=O)c2cccs2)c(Br)c1	MITF TRPM1 HTS 86 (no result: esBAF inh)
CCN1[C@@H]2c3ccc(-c4ccncc4)c(=O)n3C[C@H]1[C@H](CO)[C@H]2C(=O)NCc1ccccc1	none (no result: Wnt act, HSF1 activator, MITF TRPM1 HTS, SMARCA2 activ, HSF1 inh)
CN(C)C(=O)C[C@H]1CC[C@H]2[C@@H](COC[C@H](O)CN2C(=O)C2CC2)O1	none (no result: Wnt act, HSF1 activator, MITF TRPM1 HTS, SMARCA2 activ, HSF1 inh)
CSc1ccccc1C(=O)Nc1nc2ccccc2[nH]1	none
COc1cc(/C=C/[N+](=O)[O-])ccc1OC(=O)/C=C/c1ccc(F)cc1	HSF1 activator 70 (no result: MITF TRPM1 HTS)
CO[C@@H]1CN(C)C(=O)c2ccc(NC(=O)Nc3cccc(F)c3)cc2OC[C@H](C)NC[C@H]1C	none (no result: Wnt act, HSF1 activator, MITF TRPM1 HTS, SMARCA2 activ, HSF1 inh)

High-throughput results from PubChem BioAssay.
